SMN2 splice up: qHTS Assay for Enhancers of SMN2 Splice Variant Expression; HEK293 SMN2-luciferase splicing reporter, luminescence, 30-36 h; Potency, µM (top dose mostly 46.1 µM), for inactives: top-dose activity change, positive = activation, hits mostly activators; actives 2.8% (n = 210,000); AID 1458, 2008; further: % of control where 0% means no effect; nearly all actives have a fitted effect of over 55% in size
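qHTS luciferase splicing reporter: luminescence rises when SMN2 exon 7 is included in transfected HEK293 cells. Compound exposure lasted 30-36 h at 37C, with 4.5 mM final sodium butyrate as control, followed by a ONE-Glo read.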
Luc counter: Counterscreen for Luciferase (Kinase-Glo TM) Inhibition. actives 0.28% (n = 200,000). Potency, µM (series often up to 38.3 µM), inactives show top-dose activity change, negative = inhibition, hits mostly inhibitors. AID 1379, 2008. Kinase-Glo luciferase, ATP luminescence, 8 min; further: on the % scale 0 is the no-effect control and ±100 the full control effect; nearly all actives have a fitted effect of over 60% in size
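Compounds were added to a substrate mix at pH 7.2 (50 mM imidazole, 10 uM ATP, within the enzyme's linear range), followed by Kinase-Glo detection reagent; luminescence was measured after 8 minutes at ambient temperature.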
ELG1 genotox: qHTS screen for small molecules that induce genotoxicity in human embryonic kidney (HEK293T) cells expressing luciferase-tagged ELG1; HEK293T ELG1-luciferase reporter, luminescence, 16 h; Potency, µM (series often up to 46 µM), inactives show at the highest dose activity change, positive = activation, usual class: activators; actives 1.3% (n = 330,000); further: % of control where 0% means no effect; nearly all actives have a fitted effect of over 60% in size
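HEK293T cells expressing luciferase-tagged ELG1 were exposed to compound or DMSO vehicle for 16 hr at 37 °C and 5% CO2. Luciferase activity was then measured with ONE-Glo after 30 min at room temperature.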
NPC1 prom act: qHTS Assay for NPC1 Promoter Activators | actives 2.4% (n = 320,000) | Potency, µM (doses to about 9.22 µM), for inactives: at the highest dose activation, actives largely listed as activators | Huh7 NPC1 promoter luciferase reporter, 24 h | AID 485313, 2010; further: % of control where 0% means no effect; nearly all actives have a fitted effect of over 60% in size
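Stably transfected Huh7 (NPC1 promoter→luciferase), 1500 cells/well in Opti-MEM + 10% FBS, 2 h settle, then compound 24 h at 37 °C. Luminescence after 10 min with Amplite reagent.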
FLuc modulator: qHTS profiling assay for firefly luciferase inhibitor/activator using purifed enzyme and Km concentrations of substrates (counterscreen for miR-21 project). Luciferin 4-monooxygenase (Photinus pyralis), P08659. purified FLuc, Km substrates, luminescence inhibition. Potency, µM (highest dose often 57.5 µM), inactives show at the top dose activity change, negative = inhibition, hits mostly inhibitors. actives 6.9% (n = 360,000);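 further: plate controls were vehicle for no effect and reference inhibitor for full effect; nearly all actives have a fitted effect of over 55% in size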
Target sequence (P08659 whole entry, looked up): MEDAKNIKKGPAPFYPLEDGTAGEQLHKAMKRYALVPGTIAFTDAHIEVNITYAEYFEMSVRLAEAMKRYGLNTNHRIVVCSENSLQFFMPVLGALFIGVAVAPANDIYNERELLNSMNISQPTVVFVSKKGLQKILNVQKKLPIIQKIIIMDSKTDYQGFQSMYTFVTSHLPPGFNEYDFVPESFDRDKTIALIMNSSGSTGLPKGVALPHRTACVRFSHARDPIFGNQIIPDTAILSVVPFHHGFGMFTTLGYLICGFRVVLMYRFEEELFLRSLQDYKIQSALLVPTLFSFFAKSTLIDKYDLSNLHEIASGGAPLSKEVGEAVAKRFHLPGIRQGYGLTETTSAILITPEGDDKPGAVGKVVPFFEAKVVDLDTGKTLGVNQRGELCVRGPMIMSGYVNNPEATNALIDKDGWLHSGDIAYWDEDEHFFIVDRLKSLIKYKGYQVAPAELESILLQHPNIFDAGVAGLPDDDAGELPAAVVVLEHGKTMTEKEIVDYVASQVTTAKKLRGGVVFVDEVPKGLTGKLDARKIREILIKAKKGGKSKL
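Purified P. pyralis luciferase, 10 nM final, with Km-level 10 uM D-luciferin and 10 uM ATP in 50 mM Tris acetate pH 7.5, 10 mM Mg acetate, 0.01% Tween-20, 0.05% BSA; 6-point qHTS titration about 60 µM downward; luminescence read.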
Rab9 prom act: qHTS Assay for Rab9 Promoter Activators; AID 485297, 2010; actives 2.8% (n = 320,000); Potency, µM (titrated, usually from 9.22 µM), without a hit: at the top dose activation, negative = inhibition, actives largely listed as activators; Huh7 Rab9 promoter-luciferase reporter, luminescence, 24 h; further: % of control where 0% means no effect; nearly all actives have a fitted effect of over 60% in size
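Using Huh7 cells stably transfected with Rab9 promoter–luciferase, compounds were incubated 24 h at 37 °C, 5% CO2; luciferase luminescence was read 10 min after reagent addition.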
* marks the source's active call; other numbers are inactive results; u = inconclusive; x = not tested or not shown; [ ] = remark or other dose. Compounds with a hit are over-represented: about 7.5% of the library has one in this group of screens. The call rests on the fitted dose curve; in most records, active means well fitted curve in the direction sought with a large enough effect; inconclusive means small, poorly fitted or top-dose-only effect, or another doubt; inactive means no such curve, though single readings can be large; an effect the other way counts as inactive or inconclusive. Potency means the concentration at half of the fitted maximal effect.

SMILES	SMN2 splice up	Luc counter	ELG1 genotox	NPC1 prom act	FLuc modulator	Rab9 prom act
Cc1ccc(NC(=O)C2OCCc3ccccc32)cc1Cl (stereo not given)	2%	0%	11%	7%	24µM*	11%
CC(O)c1cccc(NC(=O)CCCc2ccccc2)c1 (stereo not given)	x	-5%	4%	10%	-13%	29%
Cc1ccc(NC(=O)CC2Nc3ccccc3NC2=O)cc1Cl (stereo not given)	-5%	2%	u	15%	24µM*	23%
COc1c(/C=N/NC(=O)c2ccccc2O)c(CCN(C)C(C)=O)cc2c1OCO2	53%	-4%	1%	-1%	19µM*	6%
O=C(Nc1ccc2c(c1)CCC2)c1cnccn1	13µM*	-18%	6.5µM*	3.5µM*	12µM*	3.2µM*
CCOC(=O)C1(Cc2ccccc2)CCCN(C(=O)c2ccc(-n3ccnc3)cc2)C1 (stereo not given)	x	x	-2%	17%	u	-5%
Cc1cccc(NC(=O)c2c(NC(=O)c3ccccc3)sc3c2CCC3)c1	-9%	x	x	x	u	x
c1ccc(-n2ncc3c2ncn2nc(-c4ccco4)nc32)cc1	11µM*	-9%	1.6µM*	3.2µM*	0.85µM*	1.1µM*
CCCc1cnc2c(c1SCC(=O)N1CCC(C)CC1)c(=O)n(C)c(=O)n2C	x	x	x	x	5%	x
CCCCC12CN3CC(C)(CN(C1)C3c1ccc(OCc3ccccc3)cc1)C2=O (stereo not given)	-1%	x	x	x	-5%	x
Cc1ccccc1C(=O)NNC(=S)NC(=O)c1ccc(Cl)cc1Cl	10%	1%	-3%	0%	2%	1%
FC(F)(Cl)c1nnc2ccc(Cl)nn12	-45%	3%	17%	-3%	-2%	-3%
Cc1cc(=S)n(-c2ccccc2)n1C	-17%	0%	16µM*	17%	8%	25%
O=C(NC(=S)Nc1ccc(Br)cn1)c1cncc(Br)c1	12%	6%	2%	6%	-5%	-3%
O=C(/C=C/c1ccc(-c2ccccc2[N+](=O)[O-])o1)c1ccc(F)cc1	-4%	-3%	0%	4%	13µM*	14%
Cc1ccc(CCC(=O)Nc2ccccc2C(=O)O)o1	x	x	u	u	17µM*	u
O=C(O)c1cccc(Cn2c(Cl)c(/C=N/NC(=O)c3ccccc3O)sc2=O)c1	x	x	1%	2%	19µM*	4%
O=C(CSc1nc2cc(Cl)ccc2s1)c1ccco1	18%	1%	18%	u	u	u
O=C(CSc1nc2ncccc2[nH]1)Nc1ccc2c(c1)OCO2	x	x	-4%	1%	u	-2%
CC(=O)Nc1ccc(-c2csc(Nc3ncccn3)n2)cc1	5µM*	-1%	9.2µM*	0.56µM*	u	0.56µM*
CCC(C)C(NC(N)=O)C(=O)Nc1ccc(C(=O)OC)cc1 (stereo not given)	8%	1%	-4%	-5%	-4%	18%
Cc1c(C(=O)Nc2ccc(F)cc2F)oc2ccc3c(c12)C(=O)CC(C)(C)O3	x	x	x	x	1.1µM*	x
O=C(NCCCN1CCCC1=O)c1cc2c(s1)CCCCC2	x	x	u	29%	17µM*	u
CCCc1c(C(=O)N/N=C/c2sccc2C)nnn1-c1nonc1N	x	x	2%	2%	4%	-4%
Cc1cccc(C)c1Nc1nc2ccccc2o1	-15%	0%	-7%	-2%	5%	-3%
SMILES	SMN2 splice up	Luc counter	ELG1 genotox	NPC1 prom act	FLuc modulator	Rab9 prom act
O=C(CCSc1ccccn1)Nc1ccc(Br)cc1	14µM*	0%	u	u	12µM*	3.5µM*
O=C(O)c1cccc(S(=O)(=O)N2CCC(n3nnc4cc(C(F)(F)F)ccc43)CC2)c1	x	x	7%	-2%	3%	-1%
COc1ccccc1-n1cnnc1SCC(=O)c1cc(C)n(Cc2cccs2)c1C	1%	-5%	14%	16%	19µM*	13%
Fc1ccccc1COc1ccc(/C=N/n2cnnc2)cc1	-10%	-2%	3%	14%	-19%	-2%
O=C(Cc1noc2ccccc12)Nc1ccccn1	10µM*	-4%	17%	u	u	u
O=c1c2ccccc2n(Cc2ccccc2Cl)c(=O)n1CCc1ccccc1	0%	x	x	x	-11%	x
O=[N+]([O-])c1cccnc1N/N=C/c1ccccc1O	-51%	2µM*	u	-4%	u	u
Cc1ccc(NC(=O)C2CCCN(S(=O)(=O)c3cccs3)C2)c(C)c1 (stereo not given)	x	x	x	x	-16%	x
CCOC(=O)N1CCN(C(=O)CCCOc2ccccc2)CC1	13µM*	2%	u	2.8µM*	-11%[2.3 µM]	1.8µM*
Fc1ccccc1/C=N/n1cc(-c2ccccc2)[nH]c1=S	x	x	2%	1.1µM*	u	4µM*
CN1C(=O)c2ccc(C(=O)Nc3ccc4c(c3)OCO4)cc2C1=O	x	x	u	15%	2.4µM*	12%
O=C(CSc1nc2ccccc2s1)CSc1nc2ccccc2s1	19%	-5%	2%	6%	-2%	-4%
Cc1ccc(C(=O)COC(=O)c2cc(Cl)nc3ccccc23)cc1	1%	-1%	2%	-1%	11µM*	1%
COc1cccc(N2CC(NC(=O)CCCc3ccccc3)CC2=O)c1 (stereo not given)	x	x	x	x	0%	x
Cc1ccc(CN2C(=O)CC(c3ccc(Cl)cc3)c3c(C)nn(-c4nc(C)cc(C)n4)c32)cc1 (stereo not given)	x	x	x	x	-4%	x
COc1ccc(/C=C2\SC(=S)N(CCC(=O)N3CCCCC3CCO)C2=O)cc1 (stereo not given)	x	x	-9%	-1%	u	-6%
O=C(Nc1ccccc1C(=O)OCc1cc(=O)n2c3c(sc2n1)CCCC3)c1cccc(Cl)c1	x	x	x	x	-2%	x
NC(=S)Nc1nc2ccccc2s1	28%	0%	7%	11%	u	7%
Cc1cc(=O)c2c(O)c3c(O)cc(O)c4c5c(O)cc(O)c6c(O)c7c(=O)cc(C)c8c1c2c(c34)c(c65)c78	-80%	u	x	x	x	x
O=C(/C=C/c1ccccc1[N+](=O)[O-])c1ccccc1Br	25%	-1%	-13%	17%	u	13%
O=C(O)C1(c2ccccc2)CCN(S(=O)(=O)c2ccc(Br)cc2)CC1	x	x	-13%	-4%	-9%	-1%
Cn1c(=O)c2c(-c3ccccc3)n3c4ccccc4nc(-c4ccccc4)c3c2n(C)c1=O	7%	x	x	x	-1%	x
O=C(COc1cccc(Cl)c1)N1CCC(c2nc3ccccc3s2)CC1	x	x	x	x	-12%	x
